MenB inh = blocks the Mycobacterium tuberculosis MenB enzyme | inhibition, % (test concentration not listed) | actives 0.43% (n = 100,000) | AID 540299 | P9WNP5 | MenB enzyme assay, absorbance read-out; in the data active = inhibition above about 21%, passing the limit was not always enough
PV pol inh = poliovirus RNA polymerase inhibition | AID 588519 | P03300 | actives 0.66% (n = 150,000) | poliovirus polymerase elongation, fluorescence polarization; stronger effect = lower value | % elongation, % (compound at 16.7 µg/mL); in the data active = % elongation below about 90%
Mtb MbtI inh = MbtI salicylate synthase inhibition. P9WFX0. actives 0.89% (n = 100,000). purified MbtI enzyme, fluorescence intensity read-out. inhibition, % (test concentration not listed); in the data active = inhibition mostly above about 56%, no sharp cut-off; inactive = mostly below about 77%
Target sequence (P9WFX0 whole entry, looked up): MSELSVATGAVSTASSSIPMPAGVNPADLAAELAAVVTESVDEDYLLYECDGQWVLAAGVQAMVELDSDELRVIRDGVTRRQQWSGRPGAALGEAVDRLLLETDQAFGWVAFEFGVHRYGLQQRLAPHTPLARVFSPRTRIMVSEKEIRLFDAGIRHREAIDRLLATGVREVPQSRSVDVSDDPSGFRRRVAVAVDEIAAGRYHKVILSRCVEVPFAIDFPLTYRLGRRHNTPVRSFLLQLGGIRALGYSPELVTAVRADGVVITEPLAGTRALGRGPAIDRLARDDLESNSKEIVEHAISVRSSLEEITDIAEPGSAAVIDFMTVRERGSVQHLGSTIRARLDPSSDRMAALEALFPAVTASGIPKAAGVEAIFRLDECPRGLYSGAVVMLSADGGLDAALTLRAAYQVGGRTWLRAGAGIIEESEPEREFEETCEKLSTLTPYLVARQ
An asterisk follows results filed as active; · = no result shown. Shown are actives, neighbours in structure and some others; about 1.4% of the full set was active somewhere.

SMILES	MenB inh	PV pol inh	Mtb MbtI inh
O=C(O)COc1ccc(-c2nnco2)cc1	-31	89*	-1
CCCC1NC(=S)N(c2ccccc2)N1 (configuration not stated)	7	101	98*
CCN1CCOC(CC(=O)Nc2cccc(OC)c2)C1=O (configuration not stated)	-25	104	36
CC1=CC(=O)c2ccccc2C1=O	-6	99	10
S=c1nc2c(n[nH]1)c1ccccc1n2Cc1ccccc1	-32	73*	·
O=C1CSC(N2CCOCC2)=N1	5	103	-10
Cc1sc(NC(=O)C2CC2)c(C#N)c1C	-50	95	90*
O=c1[nH]c(=O)n(-c2ccccc2)c(O)c1C=NCCO	-5	99	20
Cc1c(C(=O)Nc2ccc(Cl)cc2)sc(N)c1C(N)=O	-58	95	-49
Cc1ccc(C(=O)OCC(=O)N2c3ccccc3CC2C)cc1 (configuration not stated)	-18	101	6
O=C(O)CCN1CCN(c2cccc(Cl)c2)CC1	-19	101	-8
Cc1ccc(Cn2nc(C)c(C(=O)NCc3ccco3)c2Cl)cc1	9	98	0
Cc1ccccc1NC(=O)CCC(=O)O	11	102	9
O=C(Cn1cc2c(n1)CCCC2)NC1CCCC1	-15	102	-8
Cn1cc(-c2cc3n(n2)CCC(=O)N3CC(=O)NCc2ccccc2)c2ccccc21	·	100	·
Oc1ccc(C(=S)N2CCN(Cc3ccccc3)CC2)cc1	-15	98	94*
O=C1C=CC(=O)N1C1CC1	10	102	91*
CCC(CC)NC(=O)c1ccc[nH]c1=S	-21	102	93*
COCCNC(=O)CN1CCC(c2nc3ccccc3s2)CC1	-8	104	-10
Cc1cc(-c2ccccc2)nn1C(CC(=O)O)C(=O)O (configuration not stated)	7	102	1
N#Cc1c(NCSCc2ccccc2)sc2c1CCCCC2	-12	69*	·
N/C(=N\O)c1ccccn1	3	104	-4
Cc1cccc(NC(N)=S)c1	-24	100	-14
O=C(CSc1ncc2c(n1)-c1cc(Cl)ccc1N(Cc1ccccc1)S2(=O)=O)NCc1ccccc1	·	111	·
O=c1[nH]ccc2nc(N3CCOCC3)ncc12	8	100	-3
SMILES	MenB inh	PV pol inh	Mtb MbtI inh
COC(=O)c1cc(C(=O)OC)c(C(=O)OC)cc1C(=O)OC	-9	104	·
S=C(c1ccc(Cl)cc1)N1CCCCC1	-75	99	39
C=CCn1c(SCc2nnc(-c3cccs3)o2)nc2scc(C3CC3)c2c1=O	-17	104	6
COc1ccccc1N1CCN(C(=O)c2ccc[nH]c2=S)CC1	-36	101	81*
N/C(=N/O)c1ccccc1	·	102	-1
CCNc1nc(CN2CCOCC2)nc2sc3c(c12)CCCC3	-32	108	4
O=C(OCC1CCCO1)c1ccc2c(c1)N(Cc1cccc(Cl)c1)C(=O)c1ccccc1S2(=O)=O (configuration not stated)	·	112	·
Cc1nc(C)c(/C(O)=C/c2nc3cc(Cl)ccc3oc2=O)o1	6	102	3
CCN(CC)S(=O)(=O)c1ccc(NC(=O)c2ccc(C)cc2)cc1	-6	107	·
COc1ccccc1C(=O)NCC(=O)O	35*	100	0
O=C(O)CCCC(=O)Nc1ccc(C(=O)N2CCCCC2)cc1	33*	102	-2
Oc1ccc(C(=S)N2CCCCCC2)cc1	-24	97	84*
C1CNC(C23CC4CC(CC(C4)C2)C3)=N1	-1	102	0
Cc1ccc(N2C(=O)C3ON(c4ccccc4)C(c4ccco4)C3C2=O)cc1 (configuration not stated)	-4	102	-8
CC(=O)c1c(CC(=O)O)[nH]n(-c2nc3ccccc3s2)c1=O	-16	101	60*
O=C1NC2(CCN(C(=O)NCc3ccc(F)cc3)CC2)Oc2ccccc21	-15	101	0
O=C(NC1CCCc2ccccc21)c1cc(S(=O)(=O)N2CCCCC2)c[nH]1 (configuration not stated)	-44	101	-6
CCn1cc2c(n1)-c1c(oc(C(=O)Nc3ccc(Br)cc3F)c1C)CC2	·	53*	·
Cc1cc(NC(=O)COC(=O)C23CC4CC(CC(C4)C2)C3)no1	-16	103	-2
O=C(O)c1cc(-c2cccnc2)nn1-c1cccc(C(F)(F)F)c1	·	102	-7
CCOc1ccccc1C=Nc1ccc(Br)cc1	0	105	·
C=CCn1c(=O)[nH]c2nc3cc(N=CN(C)C)c(C)cc3nc2c1=O	-21	88	-4
S=C(c1cccs1)N1CCCC1	-4	101	·
CC(C)CNC(=O)C1CCCCC1C(=O)O (configuration not stated)	-5	106	·
Oc1ccc(O)c(C2CC3CCC2C3)c1 (configuration not stated)	-30	99	102*
SMILES	MenB inh	PV pol inh	Mtb MbtI inh
O=C(OCc1cc(F)cc2c1OC(c1ccccc1)OC2)c1ccco1 (configuration not stated)	-10	106	-13
Cc1cccc(-c2nnc(C3CCNCC3)o2)c1	-34	102	78*
Cn1c(=O)[nH]c2nncnc2c1=O	-152	43*	6
CN1/C(=C2\C=NN(C)P2(=S)N2CCCC2)C(C)(C)c2ccccc21 (configuration not stated)	-19	109	6
CCOCCCNc1nc2ccccc2n2c(CC)nnc12	·	105	·
CC(C)CCNC(=O)C1CCN(Cc2cccc(OCc3ccccc3)c2)CC1	-7	74*	·
Cn1cc(P(=S)(N2CCOCC2)N2CCOCC2)cc1P(=S)(N1CCOCC1)N1CCOCC1	-29	100	23
c1ccc(N(c2ccccc2)c2nc(N3CCCCC3)nc(N3CCOCC3)n2)cc1	8	100	-3
Oc1ccc(C(=S)N2CCCCC2)cc1	-54	96	58*
NC1=NC(=O)/C(=C\c2ccc(F)cc2)S1	·	105	-1
CC(=O)Oc1c(O)ccc2c(C)cc(=O)oc12	-6	102	-1
O=C(Nc1ccccc1-c1ccccc1)C1CCCO1 (configuration not stated)	1	100	-4
O=c1ccc2cc3c([nH]c4ccc(Br)cc43)oc-2c1O	-119	86	97*
C/C(=N\NC(=O)c1ccccn1)c1ccc(OC(F)F)cc1OC(F)F	-67	105	5
S=c1[nH]nc(-c2ccccc2Cl)o1	·	·	16
Cc1ccc(CC(=S)N2CCOCC2)cc1	2	96	69*
Cc1cc(-n2c(C)cc(C(=O)COC(=O)c3ccc(C)c(NC(=O)c4ccco4)c3)c2C)no1	-29	103	7
O=C(Nc1nc(-c2ccccc2)cs1)C1CCC1	-29	100	10
Clc1nc(Cl)nc(NCCC2=CCCCC2)n1	17	78*	8
COc1cc(C(=O)Nc2nnc(CC(C)(C)C)s2)cc(OC)c1OC	·	100	·
Cc1nc2scc(C)n2c1/C=N/NC(=O)CSc1cccc2cccnc12	-20	99	-17
